Source: PubChem (NMMLSC)
In the library only some 1.8% were active in any assay of this set; here they are far more common.
ABCB6 inh MLPCN: inhibitors of human ABC transporter ABCB6; Q9NP58; K562-ABCB6 porphyrin accumulation, flow cytometry, 1 h; stronger effect = lower value; fluorescence ratio to DMSO, % at 10 µM; hit rate 0.19% among 360,000;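 active = fluorescence ratio to DMSO below 75%, the collection mean minus 3 SD; inconclusive = too few cells collected in the well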;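 also: signal is porphyrin accumulated inside mitochondria; 100% equals median channel fluorescence of DMSO control wells; lower ratio means ABCB6 inhibition with less porphyrin fluorescence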
Target sequence (Q9NP58 whole entry, looked up): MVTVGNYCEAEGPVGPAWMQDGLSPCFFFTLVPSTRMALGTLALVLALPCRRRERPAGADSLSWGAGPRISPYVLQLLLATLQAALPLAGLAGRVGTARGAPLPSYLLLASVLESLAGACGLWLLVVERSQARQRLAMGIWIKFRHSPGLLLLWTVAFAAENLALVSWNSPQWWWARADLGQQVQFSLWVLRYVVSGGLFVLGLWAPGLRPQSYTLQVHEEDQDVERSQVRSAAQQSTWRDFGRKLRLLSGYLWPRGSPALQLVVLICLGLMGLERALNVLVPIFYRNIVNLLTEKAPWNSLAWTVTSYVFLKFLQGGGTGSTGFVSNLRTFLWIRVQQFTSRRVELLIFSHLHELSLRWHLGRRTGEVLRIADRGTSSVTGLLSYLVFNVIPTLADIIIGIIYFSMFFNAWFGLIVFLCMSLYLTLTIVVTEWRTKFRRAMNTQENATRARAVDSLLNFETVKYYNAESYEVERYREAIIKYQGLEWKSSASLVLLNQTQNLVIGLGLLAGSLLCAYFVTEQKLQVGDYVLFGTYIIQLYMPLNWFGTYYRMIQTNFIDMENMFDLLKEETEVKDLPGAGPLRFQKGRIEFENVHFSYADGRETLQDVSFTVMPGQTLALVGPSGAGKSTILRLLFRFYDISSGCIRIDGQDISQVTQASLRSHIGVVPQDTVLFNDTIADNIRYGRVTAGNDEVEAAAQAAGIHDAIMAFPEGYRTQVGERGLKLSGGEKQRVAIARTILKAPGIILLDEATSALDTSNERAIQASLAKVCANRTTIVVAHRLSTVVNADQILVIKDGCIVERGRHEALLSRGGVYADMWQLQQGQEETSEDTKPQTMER
Exocytosis inh: blocks lytic granule exocytosis; AID 651702; inhibition, % at 10 µM; hit rate 0.66% among 360,000; TALL-104 LAMP-1 surface exposure, flow cytometry; cells stimulated with thapsigargin and PMA;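 active = inhibition above about 55%, limit read from the data; inconclusive = no clear call, values can overlap the other calls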
Myeloid diff 2: promotes myeloid progenitor differentiation | ER-HoxA9 myeloid progenitors, lysozyme-GFP differentiation, flow cytometry | calls only at 10 µM | hit rate 1% among 360,000 | AID 624256;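 active = normalized GFP-positive differentiation at or above the plate's own cutoff, the solvent-only control mean plus 3 SD; inconclusive = no clear call, values can overlap the other calls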;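 also: cells exposed to compound for four days before flow analysis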
Granule exo CP1: lytic granule exocytosis inhibition. shares compounds with Exocytosis inh. TALL-104 cells, LAMP-1 externalization, flow cytometry; stimulated with PMA plus thapsigargin. inhibition, % at 10 µM. hit rate 11% among 1,500. AID 651954; in the data active = inhibition above about 60%;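 also: 0% = stimulated vehicle wells and 100% = unstimulated wells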
An asterisk follows results filed as active; i = inactive; ? = inconclusive; nt = not tested or not shown.

SMILES | ABCB6 inh MLPCN | Exocytosis inh | Myeloid diff 2 | Granule exo CP1
Cc1ccc(-c2csc3ncn(-n4c(C)ccc4C)c(=O)c23)o1 | 98.0 | 55.6* | i | -13.6
Cc1c(C(=O)Nc2nccs2)oc2ccc(F)cc12 | 96.0 | 1.9 | i | nt
O=C(COC(=O)c1ccc[n+]([O-])c1)Nc1ccc([N+](=O)[O-])cc1Cl | 96.0 | -9.8 | i | nt
COC(=O)c1c(NC(=O)C2CC2)sc(C(=O)Nc2ccccc2)c1C | 99.0 | 74.7* | i | -13.7
COc1ccc2nc3cc(Cl)ccc3c(Nc3cc(C(C)C)c(O)cc3C)c2c1 | 93.0 | 61.9* | ? | 54.4
CC(NC(=S)Nc1ccc(F)cc1)c1ccccc1 (stereo unspecified) | 100.0 | 73.8* | i | -4.7
CC(C)CN(C(=O)CCC(=O)OCc1ccc(Cl)cc1Cl)c1c(N)n(CC(C)C)c(=O)[nH]c1=O | 96.0 | 2.4 | i | nt
O=C(Nc1cc(SCCO)cc([N+](=O)[O-])c1)c1ccc(Br)o1 | 93.0 | 0.3 | i | nt
O=c1[nH]c2ccccc2nc1Cc1ccccc1 | 101.0 | -0.8 | i | nt
C=C1CC2(OC1=O)c1ccccc1CCc1ccccc12 | 97.0 | 90.2* | ? | -10.1
CN(Cc1cccc(F)c1)C(=O)c1ccccc1Sc1ccccc1C#N | 98.0 | -1.8 | ? | nt
CCOC(=O)C1(Cc2cccc(OC)c2)CCN(C/C=C/c2ccccc2)CC1 | 90.0 | 64.5* | i | -12.2
COc1ccc(OCC(=O)Nc2cc(OC)ccc2N2CCCCC2)cc1 | 98.0 | 66.7* | i | -2.4
O=C1c2ccccc2-c2cccnc21 | 98.0 | 10.3 | i | nt
CCOC(=O)C1(CCOc2ccccc2)CCN(Cc2cc(OC)c(O)c(OC)c2)CC1 | 91.0 | 76.6* | i | 9.6
CCNc1cc2n(c(=O)n1)CCc1cc(OC)c(OC)cc1-2 | 105.0 | -7.7 | i | nt
CC(=NNC(N)=S)c1ccc2cc3c(cc2c1)OCO3 | 94.0 | 7.1 | nt | nt
COc1cc(NC(=O)CCc2c(C)noc2C)c(Cl)cc1C(=O)O | 99.0 | -2.0 | i | nt
COc1ccc(NC(=S)N(CCc2c(C)[nH]c3ccc(C)cc23)Cc2cccnc2)cc1 | 94.0 | 9.6 | i | nt
Oc1cc(OCc2ccccc2)ccc1-c1[nH]ncc1-c1ccccc1 | 102.0 | 100.1* | i | 16.1
O=C(NCc1cccnc1)/C(=C\c1ccc(-c2ccc(Br)cc2)o1)S(=O)(=O)c1ccccc1 | 101.0 | 83.0* | nt | 53.8
O=C(COc1ccccc1Cl)Nc1ccc(NC(=O)c2ccco2)cc1 | 97.0 | -11.4 | i | nt
O=C(CCN1CCc2ccccc2C(c2ccccc2)C1)c1ccc2c(c1)OCCO2 (stereo unspecified) | 97.0 | 95.8* | i | 81.0*
NC(c1ccncc1)c1ccc(Cl)cc1 (stereo unspecified) | 97.0 | -2.7 | i | nt
CCN(CC)CCCNC(=O)CNC(=O)c1nn(-c2ccc(OC)cc2OC)c(=O)c2ccccc12 | 96.0 | 3.5 | i | nt
SMILES | ABCB6 inh MLPCN | Exocytosis inh | Myeloid diff 2 | Granule exo CP1
CC(NC(=O)CCC(=O)c1ccc(F)cc1)C1CC2CCC1C2 (stereo unspecified) | 98.0 | 103.7* | ? | -3.4
COc1ccc(-c2ccnc3c(Br)c(C)nn23)cc1 | 100.0 | -5.2 | i | nt
Nc1ccc(C(=O)OCC(=O)N2c3ccccc3Sc3ccccc32)cc1[N+](=O)[O-] | 95.0 | -1.8 | i | nt
O=c1oc2ccc3ccccc3c2cc1-c1nnc(-c2ccccc2)o1 | 98.0 | 0.9 | i | nt
CCN(Cc1cccc(OC)c1)CC1CCCN(CCc2cccc(OC)c2)C1 (stereo unspecified) | 94.0 | 70.8* | i | -12.9
CCC(C(=O)NCCCN(CC)Cc1ccccc1)n1nc(C)c2sc3ccccc3c2c1=O (stereo unspecified) | 101.0 | 57.5* | i | -4.8
CN1CCN(c2ccc(NC(=O)c3cc4ccccc4o3)cc2)CC1 | 100.0 | 12.7 | i | nt
O=[N+]([O-])c1c(NCCCO)cc(Sc2nc3ccccc3s2)c2nonc12 | 92.0 | 40.0 | ? | nt
CCC(=O)NC(c1ccco1)c1cc(Cl)c2ccccc2c1O (stereo unspecified) | 106.0 | -2.0 | i | nt
CCCCC(=O)Nc1nnc(CCc2ccccc2)s1 | 99.0 | -2.8 | i | nt
Cc1cc(F)ccc1-c1cc(C(=O)NCc2cccc(C(F)(F)F)c2)[nH]n1 | 90.0 | -7.8 | i | nt
COc1ccccc1N(C)S(=O)(=O)c1ccc(C)c(C(=O)NCc2ccccn2)c1 | 78.0 | 0.3 | i | nt
COc1ccc(Oc2nc(-c3ccccn3)ncc2OC)cc1 | 94.0 | -0.1 | i | nt
CCN(CC(=O)Nc1cc(Cl)ccc1C)C(=O)CCS(=O)(=O)c1ccc(C)cc1 | 95.0 | -3.7 | i | nt
COc1ccc(NC(=O)Nc2ccc(CC(=O)O)cc2)cc1 | 99.0 | 0.2 | i | nt
CCn1c(=O)c2cc(C(=O)NCCCOC)sc2c2ccccc21 | 101.0 | 40.3 | i | nt
O=C(c1ccc(-c2ccccc2Cl)o1)N1CCCCCCC1 | 98.0 | -4.4 | i | nt
O=C1C=C(c2ccccc2)CO1 | 96.0 | 10.5 | i | nt
O=C(Nc1ccon1)Nc1cccc(Cl)c1Cl | 95.0 | 4.6 | i | nt
O=C(Nc1ccccc1)c1cc(C2COCCN2C(=O)CCCc2ccccc2)on1 (stereo unspecified) | 96.0 | -5.8 | i | nt
Cc1ccc(/C=C2/NC(=O)N(Cc3ccccc3)C2=O)o1 | 213.0 | 57.5* | i | -9.1
N#Cc1ccccc1OCCOCCNC1CCCC1 | 95.0 | -1.6 | i | nt
CSc1ccc(Cl)c(C(=O)OCC(=O)NCC(C)C)c1 | 100.0 | -1.3 | i | nt
O=C(c1ccco1)N1CCC(c2nc(-c3ccc(F)cc3)no2)CC1 | 103.0 | -2.9 | i | nt
OC(CCN1CCC2CCC(C2)C1)c1ccc(Br)cc1 (stereo unspecified) | 96.0 | 59.0* | i | -4.7
SMILES | ABCB6 inh MLPCN | Exocytosis inh | Myeloid diff 2 | Granule exo CP1
CCOC(=O)c1nnc(-c2ccc(C)cc2)nc1Sc1ccccc1Cl | 93.0 | 78.6* | i | 12.7
OCc1ccc2c(c1)c(-c1ccc3c(c1)OCCO3)c(-c1ccccc1)n2-c1ccccc1 | 95.0 | 2.2 | i | nt
CC1CC(C)CN(C(=O)C(C)N2CCN(S(=O)(=O)c3cccs3)CC2)C1 (stereo unspecified) | 95.0 | -3.5 | i | nt
O=C(Oc1ccc(Cl)c(Cl)c1)C1=CC=CN2CCS(=O)(=O)N=C12 | 99.0 | -1.7 | i | nt
CC(C)(C)S(=O)N1Cc2cc(C(=O)N[C@@H]3CCN(Cc4ccccc4)C3)nc(-c3cccc(-c4cc5ccccc5o4)c3)c2[C@@H]1CCO (stereo partly specified) | 91.0 | 63.2* | i | 19.3
NNC(=O)Cc1cccc2ccc(Cl)cc12 | 100.0 | -15.4 | i | nt
O=C(c1ccco1)N1CCC(c2nc(-c3ccccc3Cl)no2)CC1 | 95.0 | 99.9* | i | -5.5
Cc1cccc(NC(=O)CCNS(=O)(=O)c2cc(Br)cnc2N)c1C | 97.0 | -3.0 | i | nt
Cc1ccc(NC(=O)CCC(=O)NNC(=O)c2ccccc2[N+](=O)[O-])c(C)c1 | 96.0 | -0.7 | i | nt
CN(C)S(=O)(=O)c1cccc(NC(=O)COc2ccc(C(=O)c3ccccc3)cc2)c1 | 93.0 | 58.0* | i | 2.4
CC1CCCCN1S(=O)(=O)c1ccc(N(C(=O)c2cnccn2)C(C(=O)NC2CCCCC2)c2cccs2)cc1 (stereo unspecified) | 94.0 | 12.8 | i | nt
CCOC(=O)c1nnc(-c2ccc(C)cc2)nc1Sc1ccc(Cl)cc1 | 87.0 | -6.0 | i | nt
